Screens from PubChem.
GC-A act: GC-A stimulated cGMP production enhancers – HEK293 GC-A cells, cGMP TR-FRET, EC30 ANP, primary screen | 0% at EC30 ANP, 100% saturating ANP | activation, % at 10 µM | hit rate 0.14% among 370,000 | AID 1671463, 2021; in the data active = activation above about 40%
Target sequence (P16066 whole entry, looked up): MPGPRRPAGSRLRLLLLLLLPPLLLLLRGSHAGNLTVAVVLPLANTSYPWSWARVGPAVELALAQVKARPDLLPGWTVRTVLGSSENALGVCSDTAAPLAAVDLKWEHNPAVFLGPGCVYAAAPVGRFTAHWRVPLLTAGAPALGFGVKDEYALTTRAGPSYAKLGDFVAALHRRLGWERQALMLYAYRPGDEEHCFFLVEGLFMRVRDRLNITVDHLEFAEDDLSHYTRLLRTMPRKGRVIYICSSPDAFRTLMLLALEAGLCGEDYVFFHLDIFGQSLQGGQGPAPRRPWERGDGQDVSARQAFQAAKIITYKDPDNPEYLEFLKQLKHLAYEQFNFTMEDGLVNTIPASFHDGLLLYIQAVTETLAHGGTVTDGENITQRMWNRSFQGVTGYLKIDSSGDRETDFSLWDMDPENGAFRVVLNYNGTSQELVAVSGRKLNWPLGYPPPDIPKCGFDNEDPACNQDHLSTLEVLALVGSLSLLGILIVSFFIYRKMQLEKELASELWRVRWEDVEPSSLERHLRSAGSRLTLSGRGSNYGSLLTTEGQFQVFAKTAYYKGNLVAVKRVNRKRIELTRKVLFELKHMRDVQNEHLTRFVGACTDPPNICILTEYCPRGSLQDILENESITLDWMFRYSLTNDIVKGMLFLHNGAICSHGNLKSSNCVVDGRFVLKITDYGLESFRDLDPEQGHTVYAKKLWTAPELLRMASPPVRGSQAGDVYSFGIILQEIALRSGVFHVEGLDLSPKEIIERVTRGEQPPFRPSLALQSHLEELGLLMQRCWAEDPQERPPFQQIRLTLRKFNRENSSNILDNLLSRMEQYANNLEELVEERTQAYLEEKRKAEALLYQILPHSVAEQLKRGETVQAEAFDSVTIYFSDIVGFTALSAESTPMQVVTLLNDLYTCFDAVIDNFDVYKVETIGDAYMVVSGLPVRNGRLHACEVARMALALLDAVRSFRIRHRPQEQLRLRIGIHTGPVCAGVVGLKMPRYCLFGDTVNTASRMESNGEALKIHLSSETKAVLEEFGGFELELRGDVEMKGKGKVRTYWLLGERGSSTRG
NPR2 activator: human GC-B receptor activators, primary screen, HEK293 GC-B cells, cGMP TR-FRET, EC30 CNP; Atrial natriuretic peptide receptor 2 (Homo sapiens), P20594; 0% at EC30 CNP, 100% saturating CNP; activation, % at 10 µM; hit rate 0.11% among 370,000;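 active = activation at 10 µM reaching about 35% in either raw or pattern-adjusted values, limit read from the data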
HIF activator: HIF pathway transcriptional activators, primary screen, cell-based, U2OS HRE-luciferase, luminescence; U2OS HRE-luciferase reporter; normalized: DMSO 0%, desferrioxamine 100%; hit rate 0.32% among 300,000; activation, % at 7.5 µM (by protocol);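 active = mean activation of at least 10% of the iron chelator positive control signal, with at least half of replicates also reaching 10%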
KLK7 zymogen act: proKLK7 zymogen activators, primary screen, biochemical, fluorescence intensity | Kallikrein-7 (Homo sapiens), P49862 | purified proKLK7, EDANS-DABCYL substrate fluorescence; 100% is mature enzyme control, 0% vehicle | activation, % at 7 µM | hit rate 0.9% among 370,000 | AID 652039, 2013;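 active = activation above the mean of all tested compounds plus 3 SD, computed per campaign excluding outliers beyond control limits, cut at about 13% in these data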
KLK7 act conf: proKLK7 zymogen activators, confirmation, biochemical, fluorescence intensity, triplicate. shares compounds with KLK7 zymogen act. purified proKLK7, EDANS-DABCYL substrate fluorescence; scaled: vehicle 0, mature enzyme 100. activation, % at 7 µM. hit rate 68% among 3,200;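 active = activation, as change over the incubation, above the mean of all tested compounds plus 3 SD, cut at about 13% in these data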
EDANS interfere: EDANS-DABCYL substrate optical interference, artefact control for kallikrein-7 zymogen activator project, biochemical, fluorescence intensity, high throughput; shares compounds with KLK7 zymogen act; no enzyme, 4 h; solvent 0%, active enzyme control 100%; activation, % at 7 µM; hit rate 80% among 3,200; AID 686952, 2013;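 active = activation above the all-compound mean plus 3 SD, ignoring values outside control-based bounds, cut at about 4.8% in these data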;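 also: value is the 4 h activation minus the activation read at time zero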
Large screens that a line does not name were inactive (follow-up assays come after a bar, where shown). Hits are enriched below; roughly 1.3% of the tested compounds scored in any of these assays.

CC1CC(C)CN(CCCNC(=O)c2nn(C)c3c2CS(=O)(=O)c2ccccc2-3)C1 (stereo not given)	none
Nc1nc2sc3c(c2cc1C(=O)N1CCOCC1)CCCC3	KLK7 zymogen act 13.5 | KLK7 act conf inactive | EDANS interfere 14.4
Cc1c(CCC(=O)O)c(=O)oc2cc(O)ccc12	KLK7 zymogen act 40 | KLK7 act conf 66 | EDANS interfere 79
O=C(N1CCC(C(O)(c2ccccc2)c2ccccc2)CC1)n1ncc(C(O)(c2ccccc2)c2ccccc2)n1	none (no result: HIF activator, KLK7 zymogen act)
O=C(OCc1ccccc1)[C@H](Cc1ccccc1)NC(=O)[C@@H]1CC=C[C@@H]2CCN(C3CCCCC3)C(=O)[C@@H]21	none (no result: HIF activator, KLK7 zymogen act)
Cc1ccc(OCCn2c(CCNC(=O)c3ccc(F)cc3F)nc3ccccc32)cc1	none (no result: HIF activator, KLK7 zymogen act)
Nc1[nH]c2cc(Cl)ccc2c1C(=O)NCCc1ccc(Cl)cc1	none (no result: HIF activator)
CCc1ccc(Oc2c(Cl)cnn(-c3ccc(C)cc3)c2=O)cc1	none (no result: HIF activator, KLK7 zymogen act)
CCOc1ccccc1C(=O)N/N=C/c1coc2ccc(C)cc2c1=O	KLK7 zymogen act 24 (no result: HIF activator) | KLK7 act conf 58 | EDANS interfere 54
CCCN1CCN(CCCNC(=O)c2cc3c(s2)-c2ccccc2OC3)CC1	KLK7 zymogen act 38 | KLK7 act conf 71 | EDANS interfere 76
NC(=S)N/N=C1\CC(c2ccc3c(c2)OCCCO3)Oc2ccc(F)cc21 (stereo not given)	none
CCOC(=O)c1csc(NC(=O)C2CCCN(S(=O)(=O)c3ccc(C)cc3)C2)n1 (stereo not given)	none (no result: HIF activator)
CN1CCN(c2ccc(-c3cccc4nccn34)cn2)CC1	KLK7 zymogen act 50 (no result: HIF activator) | KLK7 act conf 22 | EDANS interfere 19
COCCNc1cc(C)c(C#N)c2nc3ccccc3n12	KLK7 zymogen act 37 | KLK7 act conf 34 | EDANS interfere 46
COc1ccc(C(=O)Nc2ccc3ccccc3c2)cc1	none
Fc1ccc(C2C3=C(Nc4ncnn42)c2ccccc2OC3c2ccncc2)cc1 (stereo not given)	KLK7 zymogen act 13.2 | KLK7 act conf 22.9 | EDANS interfere 25.6
N/C(=N\C(=O)OCc1ccccc1)N(Cc1ccccc1)C(C#CC1=CCCCC1)Cc1ccccc1 (stereo not given)	none (no result: HIF activator)
Oc1ccccc1-c1nc(NCc2ccco2)c2ccccc2n1	KLK7 zymogen act 13 | KLK7 act conf inactive | EDANS interfere 13
CC1CN(CC(=O)Nc2nc(-c3ccc(Cl)cc3)cs2)CC(C)O1 (stereo not given)	KLK7 zymogen act 49.6 | KLK7 act conf inactive | EDANS interfere inactive
Nc1cc2sc(-c3ccc(C(=O)O)cc3)nc2cc1Cl	KLK7 zymogen act 51 | KLK7 act conf 68 | EDANS interfere 75
CN(C)CCNC(=O)c1cc2c(s1)-c1ccccc1OC2	KLK7 zymogen act 68 | KLK7 act conf 72 | EDANS interfere 68
CS(=O)(=O)c1nc(-c2ccc(Br)cc2)cs1	none (no result: HIF activator, KLK7 zymogen act)
O=[N+]([O-])c1nn(-c2cccc(Cl)c2)n(O)c1=NCc1cccnc1	none
COc1cc(C=Nc2ccccc2C(=O)Nc2ccccc2)cc(OC)c1OC	KLK7 zymogen act 19 | KLK7 act conf 18 | EDANS interfere 22
CC[C@H]1C(c2ccc(F)cc2)=NN(c2ccccc2)[C@@H]1CO	KLK7 zymogen act 21.9 (no result: HIF activator) | KLK7 act conf inactive | EDANS interfere inactive
COc1ccc(C2=Nc3ccccc3C2(O)CCN2C(=O)c3ccccc3C2=O)cc1 (stereo not given)	KLK7 zymogen act 16 (no result: HIF activator) | KLK7 act conf 22 | EDANS interfere 22
Cc1cc(=O)oc2cc(NS(=O)(=O)c3ccc(F)cc3)ccc12	KLK7 zymogen act 79.4 | KLK7 act conf 64.8 | EDANS interfere 74.6
Clc1ccc2nc3ccccn3c2c1	KLK7 zymogen act 22 | KLK7 act conf 41 | EDANS interfere 44
Cc1cc2c(C)cc(=O)oc2c2c1NCCC2	KLK7 zymogen act 68.3 | KLK7 act conf 61.6 | EDANS interfere 63.4
